The values that follow come from PubChem BioAssay (NCATS).

Experiment [1] addresses ATP-dependent 6-phosphofructokinase (Trypanosoma brucei brucei) (UniProt O15648). The experiment in a line: qHTS Assay to Find Inhibitors of T. brucei phosphofructokinase: hit validation (AID 492961). Also: potency is read from the fitted curve at half-maximal effect. Put shortly: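 Percent activity derived from corrected luminescence, normalized between 0x and 1x enzyme controls, then fitted to concentration-response curves. Conditions: 1.25 nM PFK, 0.1 mM ATP, 0.5 mM F6P, 45 min RT.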
A general note: qHTS replaces the single test concentration by a dilution series.

Experiment [2] is described as follows: S16 Schwann cell viability assay (CellTiter-Glo assay) (AID 624031).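 Also: native untransfected S16 rat Schwann cells; cellular ATP luminescence as a viability measure; plate controls were DMSO-treated cells for no effect and cell-free wells for full effect; nearly all actives have a fitted effect of over 70% in size.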 Put shortly:
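Concentration-effect curves come from CellTiter-Glo luminescence of S16 rat Schwann cells after 24 h compound exposure. Each reading was normalized to DMSO wells (0%) and wells without cells, and curves were ranked by r2 and response magnitude.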

The nature of experiment [3]: S16 Schwann cell PMP22 intronic element beta-lactamase assay (AID 624044; calls by dose curve; also: nearly all actives have a fitted effect of over 15% in size; also: potency is read from the fitted curve at half-maximal effect;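 as to ratio activity, negative = inhibition: 0% = DMSO and -100% = potassium clavulanate positive control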). Particulars: S16 rat Schwann cells, PMP22 element beta-lactamase FRET, 24 h; ratio activity, negative = inhibition: at 38.3 µM (top of the series). Put shortly: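 Rat S16 Schwann cells with beta-Lac driven by a PMP22 intronic element, compound-treated 24 h at 37 °C. LiveBLAzer FRET B/G read: 460 nm normalized to potassium clavulanate vs DMSO; 535 nm FRET as viability; concentration-effect curves classified.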

For the next experiment, the system named is CP192. The experiment in a line: qHTS profiling for inhibitors of Plasmodium falciparum proliferation (AID 504749). Also: nearly all actives have a fitted effect of over 60% in size. Also: potency is read from the fitted curve at half-maximal effect.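 As to activity, negative = inhibition: 0% = DMSO vehicle and full inhibition = artemisinin control.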 The note with it: P. falciparum in erythrocytes, SYBR Green DNA, 72 h; series mostly up to 28.7 µM. Put shortly: (§1)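 P. falciparum-infected erythrocytes (0.3% parasitemia, 2.5% hematocrit final) were exposed to compounds for 72 h at 37 C in 5% CO2, then lysed with SYBR Green buffer overnight at room temperature; parasite DNA fluorescence was normalized to artemisinin and DMSO controls.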

Another experiment relates to CP262. The description is as above. The note with it: P. falciparum in erythrocytes, SYBR Green DNA, 72 h; series mostly up to 28.7 µM. Put shortly: as §1
Another experiment relates to CP286. Described as above. Particulars: P. falciparum in erythrocytes, SYBR Green DNA, 72 h; series mostly up to 28.7 µM. Put shortly:
as §1

The next experiment relates to CP315. The description is as above. Particulars: P. falciparum in erythrocytes, SYBR Green DNA, 72 h; series mostly up to 28.7 µM. Put shortly:
as §1

The subject of the next experiment is CP325. The description is as above. Particulars: P. falciparum in erythrocytes, SYBR Green DNA, 72 h; series mostly up to 28.7 µM. Put shortly:
as §1

The subject of another experiment is Dd2. The description is as above. Particulars: P. falciparum in erythrocytes, SYBR Green DNA, 72 h; series mostly up to 28.7 µM. Put shortly: as §1
A further experiment has as its system N140. The experiment is described as above. The note with it: P. falciparum in erythrocytes, SYBR Green DNA, 72 h; series mostly up to 28.7 µM. Put shortly: as §1
Another experiment relates to PC49. Described as above. Particulars: P. falciparum in erythrocytes, SYBR Green DNA, 72 h; series mostly up to 28.7 µM. Put shortly:
as §1

For experiment [4], the target named is Luciferin 4-monooxygenase (Photinus pyralis) (UniProt P08659). The experiment in a line: Biochemical firefly luciferase enzyme assay for NPC (AID 624030).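 Also: purified P. pyralis luciferase at 10 nM with luciferin and ATP substrate; 0% = DMSO and -100% = full luciferase inhibition by PTC124 control; nearly all actives have a fitted effect of over 70% in size.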 Put shortly:
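Counter-screen for direct inhibition of the luciferase enzyme by approved-drug library compounds, run at 10 nM enzyme in 50 mM Tris acetate (final). Luminescence was read within 5 min of enzyme-buffer addition and normalized to PTC124 versus DMSO (0%).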

Experiment [5] is described as follows: qHTS profiling for inhibitors of Plasmodium falciparum proliferation (AID 504749). Also: potency is read from the fitted curve at half-maximal effect.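 As to activity, negative = inhibition: 0% = DMSO vehicle and full inhibition = artemisinin control.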 As to all read-outs here: nearly all actives have a fitted effect of over 60% in size. The note with it: P. falciparum in erythrocytes, SYBR Green DNA, 72 h; for activity, negative = inhibition: at 28.7 µM (top of the series). Put shortly: as §1
For the next experiment, the system named is FAB9. Described as above. The note with it: P. falciparum in erythrocytes, SYBR Green DNA, 72 h; series mostly up to 28.7 µM. Put shortly:
as §1

The subject of another experiment is CP329. The description is as above. The note with it: P. falciparum in erythrocytes, SYBR Green DNA, 72 h; series mostly up to 28.7 µM. Put shortly: as §1

Results filed as inconclusive are left out. Unmarked numbers belong to inactive results. Activity calls are given as the source filed them. Unless noted, calls follow the shape of the dose curve; as a rule, active = well fitted curve in the direction sought with a large enough effect; inconclusive = small, poorly fitted or top-dose-only effect, or another doubt; inactive = no such curve, though single readings can be large; an effect the other way counts as inactive or inconclusive.

Sequence of ATP-dependent 6-phosphofructokinase (Trypanosoma brucei brucei) (O15648 whole entry, looked up): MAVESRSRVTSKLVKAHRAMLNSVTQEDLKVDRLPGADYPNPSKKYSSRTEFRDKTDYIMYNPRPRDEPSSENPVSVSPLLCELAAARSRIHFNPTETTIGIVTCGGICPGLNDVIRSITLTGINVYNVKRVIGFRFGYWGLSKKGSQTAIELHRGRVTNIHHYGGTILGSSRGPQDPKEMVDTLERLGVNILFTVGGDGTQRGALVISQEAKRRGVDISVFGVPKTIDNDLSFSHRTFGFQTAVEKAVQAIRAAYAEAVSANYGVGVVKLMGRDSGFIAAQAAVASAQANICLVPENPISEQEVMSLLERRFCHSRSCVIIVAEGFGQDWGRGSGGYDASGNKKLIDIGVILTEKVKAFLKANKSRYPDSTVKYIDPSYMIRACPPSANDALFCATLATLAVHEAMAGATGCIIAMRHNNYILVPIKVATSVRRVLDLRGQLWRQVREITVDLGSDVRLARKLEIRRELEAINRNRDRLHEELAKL
Sequence of Luciferin 4-monooxygenase (Photinus pyralis) (P08659 whole entry, looked up): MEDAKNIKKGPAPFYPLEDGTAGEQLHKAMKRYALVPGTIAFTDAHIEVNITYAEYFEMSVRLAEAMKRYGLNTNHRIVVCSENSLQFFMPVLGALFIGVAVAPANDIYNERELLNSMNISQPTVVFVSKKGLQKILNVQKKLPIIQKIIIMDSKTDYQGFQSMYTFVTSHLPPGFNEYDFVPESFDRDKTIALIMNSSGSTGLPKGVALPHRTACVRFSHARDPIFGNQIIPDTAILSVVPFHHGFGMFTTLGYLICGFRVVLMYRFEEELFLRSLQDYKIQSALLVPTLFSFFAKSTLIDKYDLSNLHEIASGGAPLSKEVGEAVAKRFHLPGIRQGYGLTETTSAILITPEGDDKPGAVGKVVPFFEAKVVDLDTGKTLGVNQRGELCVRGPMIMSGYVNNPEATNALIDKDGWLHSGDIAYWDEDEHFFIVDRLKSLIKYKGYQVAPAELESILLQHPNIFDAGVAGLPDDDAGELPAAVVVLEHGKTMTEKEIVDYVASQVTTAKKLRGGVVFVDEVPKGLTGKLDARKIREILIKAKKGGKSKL

As to `COC(=O)C1[C@@H](OC)C(OC(=O)COc2ccc(OC)cc2)C[C@@H]2CN3CCc4c([nH]c5cc(OC)ccc45)[C@H]3C[C@H]12` (stereo partly specified), the Potency result (in [1]; in experiment [2]; in experiment [3]; in the experiment on CP192; in the experiment on CP262; in the experiment with CP315) was “inactive” each time. Besides, the Potency entry with CP325 and in the experiment with PC49 was “inactive” each time. Further, the values for the Potency in the experiment on CP286, in the experiment with Dd2 and in the experiment on N140 were 11.2 µM (active), 10 µM (active) and 11.2 µM (active), respectively.

For the compound `CCC1OC(=O)C[C@H](O)C(C)[C@@H](O[C@@H]2OC(C)C(O)C(N(C)C)C2O)C(CCN2CC(C)CC(C)C2)CC(C)C(=O)/C=C/C(C)=C\[C@@H]1COC1OC(C)C(O)C(OC)C1OC` (stereo partly specified), the Potency entry (in [1]; in experiment [4]; in [2]; in the experiment on FAB9) was “inactive” each time. Further, in experiment [5] (parasite line A), the activity, negative = inhibition is -29.2%. Also, the figures for the Potency with CP286, with Dd2 and in the experiment with N140 were 5.62 µM (active), 3.98 µM (active) and 10 µM (active), respectively.

`O=C1Oc2ccccc2C(=O)C1C(CC(O)c1ccc(-c2ccc(Br)cc2)cc1)c1ccccc1` (stereo unspecified): the Potency entry (in experiment [1]; in [2]; in [3]; in the experiment with CP192; with CP262; in the experiment with CP286) was “inactive” each time. Also, the Potency entry in the experiment with CP315, in the experiment with CP325, in the experiment with CP329, in the experiment with Dd2, with FAB9 and in the experiment on N140 was “inactive” each time. Further, the Potency result with PC49 is “inactive”. In experiment [5] (parasite line A), the activity, negative = inhibition was -67.1%.

Consider `Cc1cncc(C(=O)O)[n+]1[O-]`, for which the Potency entry (in experiment [1]; in experiment [4]; in experiment [2]; in the experiment with CP192; in the experiment on CP262; with CP286) was “inactive” throughout. The Potency entry with CP315, in the experiment on CP325, in the experiment on CP329, in the experiment with Dd2, in the experiment with FAB9 and in the experiment with PC49 was “inactive” throughout.

Regarding `CCC(C)C(N)C(=O)O` (stereo unspecified), the Potency result (in [1]; in [4]; in [2]; in the experiment on CP192; in the experiment on CP262; in the experiment with CP286) was “inactive” throughout. Moreover, the Potency entry with CP315, in the experiment on CP325, in the experiment with CP329, in the experiment on Dd2, in the experiment with FAB9 and in the experiment on N140 was “inactive” throughout. Moreover, in the experiment with PC49, the Potency entry is “inactive”. Besides, the activity, negative = inhibition in experiment [5] (parasite line B) was -1.6%.

As for `NC(C(=O)O)C(O)c1ccc(O)c(O)c1` (stereo unspecified), the Potency in experiment [1] was 4.47 µM (active); in experiment [5] (parasite line A), 14.1 µM (active); in the experiment with N140 it was 12.6 µM (active). Besides, the Potency entry (in [3]; in the experiment with CP315; with PC49) was “inactive” throughout.

`CNC1CCc2cc(OC)c(OC)c(OC)c2-c2ccc(OC)c(=O)cc21` (stereo unspecified): the Potency result (in [1]; in experiment [4]; in experiment [2]; with CP192; in the experiment with CP262; with CP286) was “inactive” each time. Also, the Potency result with CP315, in the experiment with CP325, in the experiment with CP329, with FAB9, in the experiment on N140 and with PC49 was “inactive” in each case. In addition, the Potency in experiment [3] was 0.178 µM (active). In addition, the figures for the activity, negative = inhibition in experiment [5] (parasite line A) and in [5] (parasite line B) were -5.32% and 0.292%, respectively.

On to `CCN(CC)CCOCCOC(=O)C(CC)(CC)c1ccccc1` (tested in a mixture with another compound), for which the Potency entry (in experiment [1]; in experiment [4]; in experiment [2]; in the experiment on CP192; in the experiment with CP262; with CP315) was “inactive” each time. Moreover, in the experiment on FAB9, the Potency entry is “inactive”. In addition, in the experiment on Dd2, the Potency is 0.891 µM (active).

Consider `C=C1CC[C@H](O)C/C1=C/C=C1\CCC[C@]2(C)[C@@H]([C@H](C)CC[C@@H](O)C(C)(C)O)CC[C@@H]12`, for which the Potency result (in [1]; in experiment [4]; in experiment [2]; in experiment [3]; with CP192; with CP262) was “inactive” throughout. Further, the Potency entry with CP286, in the experiment with CP315, in the experiment on CP325, in the experiment on CP329, in the experiment with FAB9 and in the experiment with PC49 was “inactive” each time. Moreover, the Potency in the experiment with N140 was 8.91 µM (active).

`C[C@]12CCC(=O)C=C1[C@@H]1C[C@H]1[C@H]1[C@@H]3[C@@H]4C[C@H]4[C@@]4(CCC(=O)O4)[C@@]3(C)CC[C@@H]12`: the Potency entry (in experiment [1]; in experiment [4]; in experiment [2]; in experiment [3]; in the experiment on CP192; in the experiment on CP262) was “inactive” in each case. Also, the Potency entry in the experiment with CP286, in the experiment with CP315, in the experiment with CP325, in the experiment with CP329, with Dd2 and with FAB9 was “inactive” in each case. Also, the Potency entry in the experiment on N140 and in the experiment with PC49 was “inactive” throughout. Also, the activity, negative = inhibition was -2.83% in experiment [5] (parasite line A) and -11.7% in [5] (parasite line B).

Regarding `C[C@H](CN1c2ccccc2Sc2cccnc21)N(C)C`, the Potency entry (in experiment [1]; in experiment [4]; in [3]; in the experiment with CP262; in the experiment with FAB9; in the experiment on PC49) was “inactive” throughout. In addition, the activity, negative = inhibition in experiment [5] (parasite line A) was -16.9%; in experiment [5] (parasite line B), -1.99%. The Potency with CP286 was 4.47 µM (active); in the experiment with Dd2, 4.47 µM (active); in the experiment with N140, 11.2 µM (active).

For the compound `CCC1OC(=O)C[C@@H](O)[C@H](C)[C@@H](OC2OC(C)CC(N(C)C)C2O)[C@@H](CC=O)C[C@@H](C)C(=O)/C=C/[C@]2(C)OC2C1C` (stereo partly specified), the Potency entry (in experiment [1]; in experiment [4]; in [2]; in experiment [3]; in the experiment with FAB9) was “inactive” in each case. For the same compound, the Potency with CP286 is 1.12 µM (active); in the experiment with Dd2, 1 µM (active).

In the case of `C=C1CC[C@H](O)C/C1=C/C=C1\CCC[C@]2(C)[C@@H]([C@H](C)CCCC(C)(C)O)CC[C@@H]12`, the Potency result (in experiment [1]; in experiment [4]; in the experiment with CP192; in the experiment with CP262; in the experiment on CP315; with CP325) was “inactive” in each case. The Potency entry with CP329 and in the experiment on FAB9 was “inactive” throughout. Besides, the Potency is 11.2 µM (active) in [5] (parasite line B), 12.6 µM (active) in the experiment on Dd2 and 10 µM (active) with N140.
